# Sampled rows, rich in hits. Any-hit rate of the full collection: about 12%.
# G9a block – G9a (human) methyltransferase inhibition. G9a H3K9 monomethylation, AlphaScreen, 2 h. Potency, µM (doses to about 102 µM), for inactives: at the top dose activity, negative = inhibition, usual class: inhibitors. actives 8.8% (n = 350,000). AID 504332; further: on the % scale 0 is the no-effect control and ±100 the full control effect; nearly all actives have a fitted effect of over 75% in size
#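 Signal arises when biotinylated H3K9 peptide, once monomethylated, bridges streptavidin donor and antibody-captured acceptor beads. Enzyme at 20 nM was preincubated 15 min with test compounds; peptide 500 nM and SAM 20 uM then reacted for 2 h.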
# Sfp inh – blocks B. subtilis Sfp PPTase activity | actives 3.5% (n = 310,000) | Potency, µM, for the others: largest response in the series, negative = inhibition, actives largely listed as inhibitors | AID 1490 | Biochemical Sfp PPTase activity, qHTS | Q9F4F7;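 further: the enzyme is Sfp with the accession as filed and its product quenches rhodamine fluorescence; 0% = enzyme reaction without inhibitor and -100% = no enzyme wells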
#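 With Hepes-Na pH 7.6 buffer containing 10 mM MgCl2, Sfp (15 nM) modified BHQ-2-YbbR (12.5 uM) using rhodamine-CoA (5 uM). Two reads 30 minutes apart at 525/598 nm yielded each well's rate.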
# BAZ2B block – BAZ2B (human) inhibition. Potency, µM (series often up to 114 µM), without a hit: top-dose activity change, negative = inhibition, hits mostly inhibitors. AID 504333. actives 4.4% (n = 360,000). Q9UIF8. AlphaScreen BAZ2B-H3K14Ac peptide displacement; further: on the % scale 0 is the no-effect control and ±100 the full control effect; nearly all actives have a fitted effect of over 60% in size
#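 BAZ2B (50 nM) with biotin-H3(5-23)K14Ac peptide (50 nM) in PBS pH 7.4, 0.01% Tween-20, preformed 30 min, then compound 30 min at room temperature; top concentration 110uM. AlphaScreen streptavidin donor/nickel chelate acceptor beads (10 ug/mL final), 20 min dark, signal read.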
# PLK1 PBD block – blocks phosphopeptide binding to human PLK1 polo-box domain | Plk1 PBD binding of FITC phosphopeptide, fluorescence polarization | Potency, µM, for inactives: max response, negative = inhibition, hits mostly inhibitors | actives 2.8% (n = 360,000); further: series mostly up to about 57 µM; on the % scale 0 is the no-effect control and ±100 the full control effect; nearly all actives have a fitted effect of over 65% in size
# HP1b binding inh – blocks HP1-beta chromodomain binding to methylated histone tails; P83916; AlphaScreen HP1-beta / biotin-H3K9me3 peptide binding; actives 0.56% (n = 390,000); Potency, µM (series often up to 114 µM), for inactives: top-dose activity change, negative = inhibition, hits mostly inhibitors; AID 540317; further: nearly all actives have a fitted effect of over 70% in size
#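 Compound inhibition of the preformed complex between 50 nM HP1-beta and 50 nM biotinylated H3K9me3 peptide was read by AlphaScreen. Buffer was PBS pH 7.4 with 0.01% Tween-20. Incubations ran 30 min at room temperature, with 10 ug/mL donor/acceptor beads.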
# JMJD2A Tudor inh – blocks the human JMJD2A Tudor domain; O75164; AlphaScreen JMJD2A-Tudor / H3K4me3 peptide binding; Potency, µM (titrated, usually from 114 µM), inactives show at the highest dose activity change, negative = inhibition, actives largely listed as inhibitors; actives 4.4% (n = 390,000); AID 504339; further: on the % scale 0 is the no-effect control and ±100 the full control effect; nearly all actives have a fitted effect of over 50% in size
# Target sequence (O75164 whole entry, looked up, the tested form may be a part): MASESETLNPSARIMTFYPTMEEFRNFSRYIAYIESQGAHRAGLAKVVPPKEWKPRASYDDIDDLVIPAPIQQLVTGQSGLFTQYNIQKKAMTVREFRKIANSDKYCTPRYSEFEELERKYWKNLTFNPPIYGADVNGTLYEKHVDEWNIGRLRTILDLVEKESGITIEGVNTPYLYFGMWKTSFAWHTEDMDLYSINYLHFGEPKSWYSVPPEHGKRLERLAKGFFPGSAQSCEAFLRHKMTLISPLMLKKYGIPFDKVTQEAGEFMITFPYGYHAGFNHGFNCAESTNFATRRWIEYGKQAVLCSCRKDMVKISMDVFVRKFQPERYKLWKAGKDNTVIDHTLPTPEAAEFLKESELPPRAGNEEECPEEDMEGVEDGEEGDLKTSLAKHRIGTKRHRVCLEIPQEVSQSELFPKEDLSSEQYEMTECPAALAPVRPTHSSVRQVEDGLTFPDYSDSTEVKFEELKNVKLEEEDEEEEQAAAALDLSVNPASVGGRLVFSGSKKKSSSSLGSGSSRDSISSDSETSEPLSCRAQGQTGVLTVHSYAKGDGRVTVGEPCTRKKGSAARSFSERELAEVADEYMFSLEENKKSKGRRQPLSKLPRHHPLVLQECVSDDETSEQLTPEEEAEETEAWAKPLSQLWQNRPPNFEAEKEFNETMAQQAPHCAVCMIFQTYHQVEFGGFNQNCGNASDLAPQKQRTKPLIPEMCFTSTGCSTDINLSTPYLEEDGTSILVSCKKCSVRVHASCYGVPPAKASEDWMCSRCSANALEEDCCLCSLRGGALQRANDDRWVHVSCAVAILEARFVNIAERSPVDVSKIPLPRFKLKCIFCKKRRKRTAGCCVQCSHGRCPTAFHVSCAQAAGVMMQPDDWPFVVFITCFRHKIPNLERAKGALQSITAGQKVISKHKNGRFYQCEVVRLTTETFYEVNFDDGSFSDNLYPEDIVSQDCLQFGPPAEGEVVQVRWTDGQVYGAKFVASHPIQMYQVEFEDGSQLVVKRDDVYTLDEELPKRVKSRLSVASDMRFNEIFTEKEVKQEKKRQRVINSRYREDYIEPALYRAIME
# The depositor's hits bear a star; u = inconclusive; x = no result given; [ ] = another dose, or the depositor's remark. The call rests on the fitted dose curve; in most records, active means well fitted curve in the direction sought with a large enough effect; inconclusive means small, poorly fitted or top-dose-only effect, or another doubt; inactive means no such curve, though single readings can be large; an effect the other way counts as inactive or inconclusive. Potency means the concentration at half of the fitted maximal effect.
SMILES,G9a block,Sfp inh,BAZ2B block,PLK1 PBD block,HP1b binding inh,JMJD2A Tudor inh
Cc1ccc(S(=O)(=O)N(C)C)cc1NC(=O)COC(=O)Cc1cccs1,24.6%[2.33 µM],x,-6.2%,-11.4%,29.4%,-15.8%
COc1cc(/C=N/NC(=O)c2ccc3c(c2)OCO3)ccc1O,u,10.8%,-5.1%,2.0%,59.3%,1.1%
Cc1ccccc1-c1nc(CS(=O)CC(=O)NC(C)CCc2ccccc2)c(C)o1 (configuration not stated),70.8µM*,-12.6%,u,u,20.0%,-31.1%
N/C(=N\OC(=O)c1ccc(Cl)cc1[N+](=O)[O-])c1ccccn1,x,15.6%,-13.2%,-10.0%,13.5%,u
CN1C(=O)C(=O)/C(=C(/O)c2ccccc2)C1c1ccccc1 (configuration not stated),u,11.0%,-3.9%,-5.3%,21.0%,-22.0%
CCCCNC(=S)NNC(=O)c1cc(-c2cccnc2)nc2ccccc12,79.4µM*,9.6%,-14.1%,-4.7%,19.5%,-18.8%
COc1ccc(CN(Cc2cccnc2)S(=O)(=O)c2ccc(-n3cnnn3)c(C)c2)cc1OC,15.8µM*,-8.5%,-37.2%,-0.2%,10.5%,-24.4%
Cc1ccc2cc(CN(Cc3cccs3)C(=O)c3ccco3)c3nnnn3c2c1C,16.4%[59 µM],-1.5%,13.7%,x,x,x
CN(CC(=O)NCc1ccc(Cl)cc1)S(=O)(=O)c1ccc2c(c1)c(=O)n(C)c(=O)n2C,-0.8%[59 µM],x,1.1%,x,20.2%,-5.1%
COc1ccc(N2C(=O)CC(Sc3nnc(-c4ccccc4)o3)C2=O)cc1 (configuration not stated),10µM*,56.2µM*,-0.7%,0.0%,40.0%,-6.3%
CC(=O)Nc1ccc(NC(=O)N2CCOCC2)cc1,x,x,x,-0.8%,x,x
COc1ccc(CN(C)CC(=O)NC(C)c2ccccc2)c(OC)c1 (configuration not stated),u,-20.6%,56.2µM*,-3.5%,u,1.78µM*
COc1ccc(N=C2SCC(=O)N2c2ccc(OC)cc2)cc1,0.5%,-1.3%,4.7%,-1.2%,18.5%,-18.5%
Cc1ccc(/C=C(/C#N)C(=O)NC(C)c2ccccc2)o1 (configuration not stated),37.3%[59 µM],22.4µM*,-1.3%,-5.9%,23.0%,-10.7%
CCCc1nc2sc3c(c2c(=O)n1NC(=O)CCC(=O)OC)CCCC3,-29.5%,5.0%,-3.3%,-16.5%,-16.0%,-13.4%
CCCCOC(=O)n1c(=O)oc2cc(S(=O)(=O)N3CCCCC3)ccc21,10.0%[12.7 µM],11.0%,2.5%,-5.8%,13.2%,-5.8%
C#CCNc1c2c(nc3nnnn13)CCCC2,15.5%,11.5%,-12.4%,2.1%,35.2%,-4.8%
CSc1nccc(-c2nn(-c3ccc(C)cc3)ccc2=O)n1,8.6%,-0.6%,25.1µM*,u,-6.1%,56.2µM*
CCOC(=O)c1ccc2[nH]c(C)c(C)c2c1,x,x,x,-3.9%,u,u
Cc1ccccc1Nc1nc(N)nc(CSc2nnnn2C)n1,4.4%,14.6%,56.2µM*,-14.5%,21.3%,u
CCCCc1nc2c(c3c1C[C@H](C)OC3)CN(C(=O)N[C@@H](C)c1ccccc1)CC2,x,-11.8%,x,x,x,x
O=C(Nc1ccc2c(c1)OCCO2)c1ccccc1F,25.5%[59 µM],-11.2%,10.1%,2.99µM*,-3.3%,-26.7%[11.4 µM]
COc1cc(C(=O)c2ccccc2C(=O)O)c(OC)c2c1CCCC2,x,x,x,-8.7%,24.0%,-7.6%
Nc1ncc(S(=O)(=O)NCc2ccccc2F)cn1,-4.0%[59 µM],x,-0.5%,x,22.2%[57 µM],1.0%
CS(=O)(=O)Nc1cccc(-c2nccc(-n3ccnc3)n2)c1,x,56.2µM*,x,x,x,x
SMILES,G9a block,Sfp inh,BAZ2B block,PLK1 PBD block,HP1b binding inh,JMJD2A Tudor inh
COc1ccccc1Nc1nn2c(=O)c3ccc(C(=O)NCc4cccnc4)cc3nc2s1,4.8%[59 µM],-20.6%,56.2µM*,x,x,x
Oc1ccc(N=Nc2ccccc2)o1,39.8µM*,u,-15.8%,u,25.6%,-17.1%
O=C(Cn1cncn1)N/N=C/c1cc([N+](=O)[O-])ccc1O,20.2%[59 µM],25.5%,22.4µM*,-5.6%,35.3%,25.1µM*
Cn1c(=O)n(C)c2cc(NS(=O)(=O)c3ccccc3)c(NCc3ccccc3)cc21,11.2µM*,x,50.1µM*,x,u,u
CCN(CC)CC1CN(N=Cc2ccc([N+](=O)[O-])o2)C(=O)O1 (configuration not stated),x,x,x,-3.0%,18.1%[57 µM],-1.4%
CCC1CCCCN1C(=O)COC(=O)CSc1ccc(C(N)=O)cc1[N+](=O)[O-] (configuration not stated),3.3%[12.7 µM],x,6.7%,-10.7%,50.4%,-7.1%
Cc1cc(Nc2ccc(C)c(F)c2)n2ncnc2n1,-12.0%[59 µM],13.8%,10.6%,-10.1%,59.6%,-3.8%[57.1 µM]
NS(=O)(=O)c1ccc(-c2ccc(/C=C3\C(=O)Nc4ccccc43)o2)cc1,x,12.4%,-37.8%,x,x,x
CCCCCOc1ccc(C(=O)CCC(=O)NNC(=O)c2ccncc2)cc1,-9.7%,x,4.4%,-2.2%,40.7%,-9.0%
CCOc1ccc(NC(=S)Nc2cccnc2)cc1,44.7µM*,u,-14.0%,29.9µM*,-9.4%,-10.0%
Cc1[nH]c(=O)[nH]c(=O)c1/C=N/NC(=O)[C@H](C)N,u,50.1µM*,50.1µM*,-18.7%,32.5%,56.2µM*
CCCN(CCC)CCCNC(=S)Nc1ccc2nc(N3CCN(CC)CC3)cc(C)c2c1,50.1µM*,-5.1%,-6.7%,1.9%,10.7%[57 µM],-3.3%
Cc1ccc(N=C2C(=O)Nc3ccccc32)cc1,11.2%,-0.8%,-14.6%,-8.8%,17.2%,-14.1%
COc1cccc(Cn2c(=O)c(-c3cccs3)nc3cnc(N4CCOCC4)nc32)c1,1.6%[0.501 µM],-0.5%,x,x,x,x
COc1ccc(C(=O)NNC2=CC(=O)CC(C)(C)C2)cc1,-4.9%[59 µM],4.9%,6.5%,-1.6%,27.7%,-3.4%
Cc1ccc(CC(=O)Nc2ccc(C(=O)N3CCOCC3)cc2)cc1,17.8µM*,-7.9%,-19.4%,-11.0%,10.7%,-1.4%
O=C(CCC1CCCN(C(=O)c2cncs2)C1)NCc1ccc(F)c(F)c1 (configuration not stated),-28.6%[12.7 µM],-16.2%,-12.3%,29.9µM*,u,25.1µM*
CCc1nnc(SCc2cccc(F)c2)c2cc3sc(C)cc3n12,8.1%[59 µM],x,1.8%,x,20.0%,-1.8%
COc1ccc(C(=O)NCC(=O)N/N=C/c2ccco2)cc1OC,70.8µM*,6.1%,-7.9%,-9.3%,28.5%,-8.2%

# Compound activity (PubChem BioAssay)
